# Laboratory results taken from PubChem BioAssay (EPA / NIEHS).
# Inconclusive results are not listed. Where a structure was tested more than once in an assay, its records may differ in their call. Activity calls are given as the source filed them. The calls were made as follows: active = hit-call score of the fitted dose curve at least 0.9, where 1 is the maximum; inconclusive = response in the unintended direction; inactive = score below 0.9.
# Key:
# [1] = biological target: Sodium channel protein type 1 subunit alpha (Rattus norvegicus) (UniProt P04774); assay: NVS_IC_rNaCh_site2: NovaScreen (NVS) Ion Channel Assay for rat Sodium Channel, Site 2 (NaCh) (AID 2283322);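 also: hit means loss of radioligand binding signal relative to DMSO so AC50 marks displacement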
# Procedure, shortened: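 Initial duplicate single-point testing at 25 uM, followed by concentration-response runs for actives. Binding of radioligand to rat forebrain membranes quantified after 1 h via filter-based radiodetection.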
# [2] = biological target: rat Gamma-Aminobutyric Acid Type A Receptor, Non-Selective (GABAR-NonSelective), Gabra1 (gene 29705) (UniProt P62813); assay: NVS_LGIC_rGABAR_NonSelective: NovaScreen (NVS) Ligand-Gated Ion Channel Assay for rat Gamma-Aminobutyric Acid Type A Receptor, Non-Selective (GABAR-NonSelective) (AID 2283326)
# rat Gamma-Aminobutyric Acid Type A Receptor, Non-Selective (GABAR-NonSelective), Gabra1 (gene 29705), sequence (P62813 whole entry, looked up): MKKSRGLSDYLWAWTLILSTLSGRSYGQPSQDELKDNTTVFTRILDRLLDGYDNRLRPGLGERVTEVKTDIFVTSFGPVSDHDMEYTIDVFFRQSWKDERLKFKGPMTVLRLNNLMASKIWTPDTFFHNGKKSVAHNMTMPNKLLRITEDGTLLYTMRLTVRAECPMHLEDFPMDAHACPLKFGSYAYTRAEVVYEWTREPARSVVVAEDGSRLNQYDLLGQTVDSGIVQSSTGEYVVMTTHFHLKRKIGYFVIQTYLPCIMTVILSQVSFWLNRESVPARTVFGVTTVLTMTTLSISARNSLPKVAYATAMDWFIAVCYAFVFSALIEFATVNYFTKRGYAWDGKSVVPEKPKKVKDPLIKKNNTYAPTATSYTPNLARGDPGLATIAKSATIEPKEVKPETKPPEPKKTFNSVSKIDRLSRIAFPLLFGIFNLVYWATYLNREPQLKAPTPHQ
# Procedure, shortened: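 Compounds were first screened in duplicate at 25 uM, with actives run as singleton concentration series (max 50 uM). Binding of a radioligand to rat whole-brain GABA-A preparation was measured by filtration and scintillation counting after 1 h, DMSO baseline.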
# [3] = biological target: rat Thyrotropin Releasing Hormone Receptor (TRH), Trhr (gene 25570) (UniProt Q01717); assay: NVS_GPCR_rTRH: NovaScreen (NVS) G Protein-Coupled Receptor Assay for rat Thyrotropin Releasing Hormone Receptor (TRH) (AID 2283329);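 also: hit means lower bound tracer signal versus DMSO baseline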
# rat Thyrotropin Releasing Hormone Receptor (TRH), Trhr (gene 25570), sequence (Q01717 whole entry, looked up): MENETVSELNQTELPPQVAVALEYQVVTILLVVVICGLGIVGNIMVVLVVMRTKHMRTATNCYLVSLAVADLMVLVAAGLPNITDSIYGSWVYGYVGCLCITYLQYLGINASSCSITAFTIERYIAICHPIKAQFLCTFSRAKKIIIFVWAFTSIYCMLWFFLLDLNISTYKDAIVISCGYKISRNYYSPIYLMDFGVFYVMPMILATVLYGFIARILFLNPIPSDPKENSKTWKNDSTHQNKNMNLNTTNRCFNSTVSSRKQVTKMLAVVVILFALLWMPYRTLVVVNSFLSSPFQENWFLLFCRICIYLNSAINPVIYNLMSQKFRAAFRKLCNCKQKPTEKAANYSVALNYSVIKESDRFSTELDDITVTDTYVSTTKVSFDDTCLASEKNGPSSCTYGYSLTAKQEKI
# Procedure, shortened: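 Competitive radioligand binding on rat forebrain membrane preparations, with filtration and scintillation readout after 4 h. Primary testing in duplicate at 25 uM; actives confirmed in concentration-response. DMSO defined baseline.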
# [4] = biological target: human Peripheral-type Benzodiazepine Receptor (PBR), TSPO (gene 706) (UniProt P30536); assay: NVS_MP_hPBR: NovaScreen (NVS) Membrane Protein Assay for human Peripheral-type Benzodiazepine Receptor (PBR) (AID 2283331);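 also: hits reduce radioligand binding relative to DMSO baseline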
# human Peripheral-type Benzodiazepine Receptor (PBR), TSPO (gene 706), sequence (P30536 whole entry, looked up): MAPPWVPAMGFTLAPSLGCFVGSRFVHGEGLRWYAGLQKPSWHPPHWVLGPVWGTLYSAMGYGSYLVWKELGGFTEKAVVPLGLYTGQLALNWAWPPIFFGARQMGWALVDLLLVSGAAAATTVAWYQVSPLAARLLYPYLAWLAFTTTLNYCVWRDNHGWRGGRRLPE
# Procedure, shortened: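 Cell-free radioligand displacement, human colonic membranes, 1 h exposure. Filter radiodetection read-out. Single-concentration duplicates (25 uM), then concentration-response for actives; DMSO negative control.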
# [5] = biological target: human Serotonin, 5-Hydroxytryptamine Receptor 3 (5HT3), HTR3A (gene 3359) (UniProt P46098); assay: NVS_LGIC_h5HT3: NovaScreen (NVS) Ligand-Gated Ion Channel Assay for human Serotonin, 5-Hydroxytryptamine Receptor 3 (5HT3) (AID 2283325)
# human Serotonin, 5-Hydroxytryptamine Receptor 3 (5HT3), HTR3A (gene 3359), sequence (P46098 whole entry, looked up): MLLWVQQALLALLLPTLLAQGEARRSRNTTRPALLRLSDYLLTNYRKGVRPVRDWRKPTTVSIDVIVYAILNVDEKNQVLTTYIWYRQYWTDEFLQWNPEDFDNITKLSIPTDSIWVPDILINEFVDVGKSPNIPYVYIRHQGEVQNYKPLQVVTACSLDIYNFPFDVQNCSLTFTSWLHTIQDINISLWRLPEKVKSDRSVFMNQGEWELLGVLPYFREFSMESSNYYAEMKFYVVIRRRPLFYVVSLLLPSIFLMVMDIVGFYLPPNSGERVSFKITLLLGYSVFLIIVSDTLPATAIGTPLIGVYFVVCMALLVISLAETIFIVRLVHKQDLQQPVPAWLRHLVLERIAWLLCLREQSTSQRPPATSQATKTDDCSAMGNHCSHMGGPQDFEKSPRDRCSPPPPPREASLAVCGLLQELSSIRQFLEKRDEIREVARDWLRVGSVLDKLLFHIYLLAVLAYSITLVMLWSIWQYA
# Method: NVS_LGIC_h5HT3 is a biochemical, single-readout assay that uses extracted gene-proteins from HEK293 in a cell-free assay. Measurements were taken 1 hour after chemical dosing in a 96-well plate.NVS_LGIC_h5HT3 is one of one assay component(s) measured or calculated from the NVS_LGIC_h5HT3 assay. It is designed to make measurements of radioligand binding, a form of binding reporter, as detected with scintillation counting signals by Filter-based radiodetection technology.Data from the assay component NVS_LGIC_h5HT3 was analyzed into 1 assay endpoint. This assay endpoint, NVS_LGIC_h5HT3, was analyzed in the positive analysis fitting direction relative to DMSO as the negative control and baseline of activity. Using a type of binding reporter, loss-of-signal activity can be used to understand changes in the binding as they relate to the gene HTR3A. Furthermore, this assay endpoint can be referred to as a primary readout, because the performed assay has only produced 1 assay endpoint. To generalize the intended target to other relatable targets, this assay endpoint is annotated to the ion channel intended target family, where the subfamily is ligand-gated ion channel.
# Binding assays used specific radioligands (tritiated, iodinated) with non-radioactive competitive displacement ligands in agonist or antagonist protocols (as indicated) and various reference compounds and inhibitors to titrate specific binding to receptors and transporters. Most enzyme assays (CYPs, kinases, phosphatases, proteases, HDACs) used recombinant protein and specific substrates (fluorescence mostly, some colorimetric and radioactive) and inhibitors, followed by a biochemical separation of substrate and product. All assays for the biochemical HTS were initially run in duplicate at a single concentration (10 uM for CYP450 assays and 25 uM for all others). Assay-chemical combinations meeting a pre-defined threshold (e.g., 30% inhibition and other criteria defined below) were then run in singleton concentration-response format with maximum concentration of 20 uM for CYPs and 50 uM for all others. Each assay was run with positive and negative controls, and concurrent controls on every plate. The follow-up (secondary) screen tested active chemical-pairs in concentration series, as well as a few additional assays not tested in the primary screen, some selected negative inactives, and several cases re-run in the concentration series for confirmatory purposes.
# [6] = biological target: human Androgen Receptor (AR), AR (gene 367) (UniProt P10275); assay: NVS_NR_hAR: NovaScreen (NVS) Nuclear Receptor Binding Assay for human Androgen Receptor (AR) (AID 2283332)
# human Androgen Receptor (AR), AR (gene 367), sequence (P10275 whole entry, looked up): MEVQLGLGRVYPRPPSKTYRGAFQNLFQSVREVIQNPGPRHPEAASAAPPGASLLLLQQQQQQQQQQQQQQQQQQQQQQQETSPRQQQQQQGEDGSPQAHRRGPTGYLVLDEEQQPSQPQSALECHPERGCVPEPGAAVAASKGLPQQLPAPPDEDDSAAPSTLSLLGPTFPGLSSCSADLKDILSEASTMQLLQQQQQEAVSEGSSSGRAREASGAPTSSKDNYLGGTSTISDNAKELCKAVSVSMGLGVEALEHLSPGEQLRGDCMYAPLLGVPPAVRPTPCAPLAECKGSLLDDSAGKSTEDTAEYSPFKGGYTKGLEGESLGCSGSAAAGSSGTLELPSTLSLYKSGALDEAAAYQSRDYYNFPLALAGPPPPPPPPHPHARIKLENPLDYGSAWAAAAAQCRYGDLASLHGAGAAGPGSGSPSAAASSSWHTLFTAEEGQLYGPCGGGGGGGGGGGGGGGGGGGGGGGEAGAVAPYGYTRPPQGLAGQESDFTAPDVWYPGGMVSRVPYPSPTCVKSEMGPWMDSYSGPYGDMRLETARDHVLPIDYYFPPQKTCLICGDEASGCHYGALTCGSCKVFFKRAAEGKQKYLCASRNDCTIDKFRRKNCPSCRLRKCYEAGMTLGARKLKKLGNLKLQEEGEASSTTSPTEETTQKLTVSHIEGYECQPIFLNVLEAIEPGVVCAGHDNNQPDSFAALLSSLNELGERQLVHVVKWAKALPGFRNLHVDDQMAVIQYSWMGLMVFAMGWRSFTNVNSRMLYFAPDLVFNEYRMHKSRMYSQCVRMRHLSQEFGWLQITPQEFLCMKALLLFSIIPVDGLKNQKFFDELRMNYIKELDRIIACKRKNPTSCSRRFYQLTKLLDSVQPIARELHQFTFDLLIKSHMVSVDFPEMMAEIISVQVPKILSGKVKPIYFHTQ
# Procedure, shortened: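 LnCAP cell-free extract; radioligand displacement read by scintillation counting after 20 h. Primary screen single concentration 25 uM in duplicate, actives then run as concentration series; loss-of-signal fitted relative to DMSO baseline.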
# [7] = biological target: Voltage-gated inwardly rectifying potassium channel KCNH2 (Homo sapiens) (UniProt Q12809); assay: NVS_IC_hKhERGCh: NovaScreen (NVS) Ion Channel Assay for human Potassium Channel ERG (KhERGCh) (AID 2283333)
# Voltage-gated inwardly rectifying potassium channel KCNH2 (Homo sapiens), sequence (Q12809 whole entry, looked up): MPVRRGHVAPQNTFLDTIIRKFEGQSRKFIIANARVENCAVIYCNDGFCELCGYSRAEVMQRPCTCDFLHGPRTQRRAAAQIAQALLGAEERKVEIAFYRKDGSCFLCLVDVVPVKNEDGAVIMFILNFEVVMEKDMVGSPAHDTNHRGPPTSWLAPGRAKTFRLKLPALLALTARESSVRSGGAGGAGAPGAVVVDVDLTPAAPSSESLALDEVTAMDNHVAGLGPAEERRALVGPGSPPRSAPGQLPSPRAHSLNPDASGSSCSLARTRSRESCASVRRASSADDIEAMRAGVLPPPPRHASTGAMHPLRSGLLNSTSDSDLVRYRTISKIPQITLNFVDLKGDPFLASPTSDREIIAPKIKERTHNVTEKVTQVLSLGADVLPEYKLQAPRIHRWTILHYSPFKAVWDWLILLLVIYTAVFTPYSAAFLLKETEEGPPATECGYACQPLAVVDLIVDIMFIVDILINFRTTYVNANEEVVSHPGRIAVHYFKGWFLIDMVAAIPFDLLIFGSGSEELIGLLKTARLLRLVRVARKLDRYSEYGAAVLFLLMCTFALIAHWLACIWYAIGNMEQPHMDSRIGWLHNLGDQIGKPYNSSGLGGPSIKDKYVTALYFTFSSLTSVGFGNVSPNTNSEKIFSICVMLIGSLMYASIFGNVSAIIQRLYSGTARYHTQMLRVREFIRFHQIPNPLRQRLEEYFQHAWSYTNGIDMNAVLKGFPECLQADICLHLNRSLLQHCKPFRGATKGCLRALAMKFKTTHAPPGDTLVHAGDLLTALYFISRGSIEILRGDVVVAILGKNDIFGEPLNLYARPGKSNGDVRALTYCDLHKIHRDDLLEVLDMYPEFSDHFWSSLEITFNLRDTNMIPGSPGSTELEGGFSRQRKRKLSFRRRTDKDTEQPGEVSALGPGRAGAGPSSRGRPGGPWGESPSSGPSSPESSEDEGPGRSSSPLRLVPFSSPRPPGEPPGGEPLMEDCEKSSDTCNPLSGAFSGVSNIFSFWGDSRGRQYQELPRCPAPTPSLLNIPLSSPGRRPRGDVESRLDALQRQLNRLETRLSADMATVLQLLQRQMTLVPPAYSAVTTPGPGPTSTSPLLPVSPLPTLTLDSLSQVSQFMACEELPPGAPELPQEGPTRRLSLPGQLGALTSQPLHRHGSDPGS
# Procedure, shortened: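 Membranes from CHO cells expressing human ERG; displacement of radioligand measured by filtration and scintillation after 0.75 h. Single-concentration duplicate screen at 25 uM, then concentration-response for actives; DMSO baseline.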
# [8] = biological target: rat Glutamate, NMDA Agonist Site (GluNMDA), Grin1 (gene 24408) (UniProt P35439); assay: NVS_LGIC_rGluNMDA_Agonist: NovaScreen (NVS) Ligand-Gated Ion Channel Assay for rat Glutamate, NMDA Agonist Site (GluNMDA) (AID 2283327)
# Procedure, shortened: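 Radioligand displacement at the agonist site on rat forebrain membrane preparations, read by filter scintillation after 1 h. Chemicals were first run at 25 uM in duplicate; those passing threshold were titrated to a 50 uM maximum.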
# [9] = biological target: rat Glutamate, AMPA Site (AMPA), Gria1 (gene 50592) (UniProt P19490); assay: NVS_LGIC_rAMPA: NovaScreen (NVS) Ligand-Gated Ion Channel Assay for rat Glutamate, AMPA Site (AMPA) (AID 2283324)
# rat Glutamate, AMPA Site (AMPA), Gria1 (gene 50592), sequence (P19490 whole entry, looked up): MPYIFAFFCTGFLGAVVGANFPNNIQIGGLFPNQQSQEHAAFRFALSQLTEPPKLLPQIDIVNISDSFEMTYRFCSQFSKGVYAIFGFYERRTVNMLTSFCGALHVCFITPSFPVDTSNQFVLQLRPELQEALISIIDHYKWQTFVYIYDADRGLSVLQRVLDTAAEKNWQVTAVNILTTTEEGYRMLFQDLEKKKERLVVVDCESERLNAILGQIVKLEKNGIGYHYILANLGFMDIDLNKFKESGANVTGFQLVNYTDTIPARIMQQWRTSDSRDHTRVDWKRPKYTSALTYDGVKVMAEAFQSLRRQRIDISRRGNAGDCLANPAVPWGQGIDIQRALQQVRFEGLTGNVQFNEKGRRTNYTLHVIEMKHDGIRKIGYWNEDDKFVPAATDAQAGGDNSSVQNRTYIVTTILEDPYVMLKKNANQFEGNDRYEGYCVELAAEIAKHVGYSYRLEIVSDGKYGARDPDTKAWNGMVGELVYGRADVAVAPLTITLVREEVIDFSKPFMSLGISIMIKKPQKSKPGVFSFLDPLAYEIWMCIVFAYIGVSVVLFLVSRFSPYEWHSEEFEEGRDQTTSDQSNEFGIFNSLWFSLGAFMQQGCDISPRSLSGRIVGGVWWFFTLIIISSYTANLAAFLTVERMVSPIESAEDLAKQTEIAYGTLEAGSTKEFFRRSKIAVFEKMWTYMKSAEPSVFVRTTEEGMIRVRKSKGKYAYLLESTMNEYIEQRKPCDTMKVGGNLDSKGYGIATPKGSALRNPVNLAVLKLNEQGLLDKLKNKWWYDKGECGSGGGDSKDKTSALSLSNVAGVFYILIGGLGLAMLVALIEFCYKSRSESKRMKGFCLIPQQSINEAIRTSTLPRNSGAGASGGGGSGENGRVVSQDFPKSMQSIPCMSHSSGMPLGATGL
# Method: NVS_LGIC_rAMPA is a biochemical, single-readout assay that uses extracted gene-proteins from Rat forebrain membranes in a tissue-based cell-free assay. Measurements were taken 1 hour after chemical dosing in a 48-well plate.NVS_LGIC_rAMPA is one of one assay component(s) measured or calculated from the NVS_LGIC_rAMPA assay. It is designed to make measurements of radioligand binding, a form of binding reporter, as detected with scintillation counting signals by Filter-based radiodetection technology.Data from the assay component NVS_LGIC_rAMPA was analyzed into 1 assay endpoint. This assay endpoint, NVS_LGIC_rAMPA, was analyzed in the positive analysis fitting direction relative to DMSO as the negative control and baseline of activity. Using a type of binding reporter, loss-of-signal activity can be used to understand changes in the binding as they relate to the gene Gria1. Furthermore, this assay endpoint can be referred to as a primary readout, because the performed assay has only produced 1 assay endpoint. To generalize the intended target to other relatable targets, this assay endpoint is annotated to the ion channel intended target family, where the subfamily is ligand-gated ion channel.
# Binding assays used specific radioligands (tritiated, iodinated) with non-radioactive competitive displacement ligands in agonist or antagonist protocols (as indicated) and various reference compounds and inhibitors to titrate specific binding to receptors and transporters. Most enzyme assays (CYPs, kinases, phosphatases, proteases, HDACs) used recombinant protein and specific substrates (fluorescence mostly, some colorimetric and radioactive) and inhibitors, followed by a biochemical separation of substrate and product. All assays for the biochemical HTS were initially run in duplicate at a single concentration (10 uM for CYP450 assays and 25 uM for all others). […]
smiles,measurement,setting,value
Cn1c(-c2ccccc2)cc(-c2ccccc2)[n+]1C,AC50,[1],2.36 µM (active)
COC(=O)c1c(C(F)F)nc(C(F)(F)F)c(C2=NCCS2)c1CC(C)C,outcome,[2],inactive
same,AC50,[3],25 µM (active)
same,outcome,[4],inactive
CC1(C)CCC(=Cc2ccc(Cl)cc2)C1(O)Cn1cncn1 (stereo not given),outcome,[5],inactive
same,AC50,[6],955 nM (active)
CS(=O)(=O)c1cc(C(F)(F)F)ccc1C(=O)c1cnoc1C1CC1,outcome,[5],inactive
CC(C)C1(C)N=C(c2ncccc2C(=O)O)NC1=O (stereo not given),outcome,[1],inactive
same,outcome,[3],inactive
Cc1c(COC(=O)[C@@H]2[C@H](/C=C(\Cl)C(F)(F)F)C2(C)C)cccc1-c1ccccc1,outcome,[5],inactive
same,outcome,[4],inactive
CCOc1nc(F)cc2nc(S(=O)(=O)Nc3c(Cl)cccc3Cl)nn12,outcome,[3],inactive
Cc1cc(C)nc(Nc2ccccc2)n1,outcome,[1],inactive
Nc1cnn(-c2ccccc2)c(=O)c1Cl,outcome,[3],inactive
CCCN(CC)CC1COC2(CCC(C(C)(C)C)CC2)O1 (stereo not given),AC50,[1],0.822 µM (active)
same,AC50,[7],5.15 µM (active)
Cc1cnc(C2=NC(C)(C(C)C)C(=O)N2)c(C(=O)O)c1 (stereo not given),outcome,[3],inactive
CC(C)N1C(=O)c2ccccc2NS1(=O)=O,outcome,[8],inactive
CCN(CC)C(=O)C(C)Oc1cccc2ccccc12 (stereo not given),outcome,[1],inactive
same,AC50,[3],42.2 µM (active)
same,outcome,[3],inactive
same,AC50,[4],1.11 µM (active)
N#Cc1c[nH]cc1-c1cccc2c1OC(F)(F)O2,outcome,[1],inactive
same,outcome,[4],inactive
CC1(C)C(C(=O)OC(C#N)c2cccc(Oc3ccccc3)c2)C1(C)C (stereo not given),outcome,[5],inactive
same,outcome,[4],inactive
COC(=O)NS(=O)(=O)c1ccc(N)cc1,outcome,[2],inactive
CCNC(=O)NC(=O)C(C#N)=NOC,outcome,[1],inactive
same,outcome,[9],inactive
same,outcome,[3],inactive
